Screening data deposited in PubChem by several laboratories.
Sampled rows, rich in hits. Any-hit rate of the full collection: about 8.7%.
TNAP act mid DEA – human TNAP enzyme activators, primary screen, biochemical, luminescent, intermediate phosphate acceptor level | purified TNAP, CDP-star luminescence, 100 mM DEA, 30 min; hits give high values; scale: 0 levamisole-inhibited, 1 vehicle-only enzyme | activation factor at 20 µM | 64,000 tested, under 10 active;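 active = activation factor of at least 2 at 20 µM, relative to controls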
Target sequence (P05186 whole entry, looked up): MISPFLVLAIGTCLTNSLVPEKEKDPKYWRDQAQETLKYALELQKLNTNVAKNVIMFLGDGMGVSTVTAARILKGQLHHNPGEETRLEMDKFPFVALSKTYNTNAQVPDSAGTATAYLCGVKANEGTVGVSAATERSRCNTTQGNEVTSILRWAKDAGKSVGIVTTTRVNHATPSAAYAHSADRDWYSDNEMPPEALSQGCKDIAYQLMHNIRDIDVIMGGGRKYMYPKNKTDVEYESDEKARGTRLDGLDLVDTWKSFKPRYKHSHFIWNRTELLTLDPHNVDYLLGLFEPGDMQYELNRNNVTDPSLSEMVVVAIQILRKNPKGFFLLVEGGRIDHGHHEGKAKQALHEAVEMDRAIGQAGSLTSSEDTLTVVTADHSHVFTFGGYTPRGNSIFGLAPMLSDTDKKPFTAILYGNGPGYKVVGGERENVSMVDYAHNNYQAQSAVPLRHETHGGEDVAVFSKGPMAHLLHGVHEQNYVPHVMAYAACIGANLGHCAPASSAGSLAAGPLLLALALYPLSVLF
hDAT+cocaine – changed hDAT dopamine uptake under cocaine IC80, either direction, primary screen, cocaine antagonist project, cell-based, LLC-PK1 hDAT, [14C]-dopamine uptake, MLSMR. Sodium-dependent dopamine transporter (Homo sapiens), Q01959. B-score at 10 µM. 1.3% of 110,000 active. AID 449768, 2010. LLC-PK1 hDAT cells, [14C]-dopamine uptake with cocaine IC80; actives deviate in either direction;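 active = Z score or B-score, a plate-position-corrected score, falls beyond the plate's 99.7% confidence bounds, in either direction; inactive = both scores lie inside the 99.7% bounds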
Cav3 T inh – Cav3.2 calcium influx blockers – cell-based, Fluo-4 calcium fluorescence, FDSS, MLSMR library, primary screen; Voltage-dependent T-type calcium channel subunit alpha-1H (Homo sapiens), O95180; Cav3.2-expressing cells; hits give low values; B-score at 10 µM; 4% of 100,000 active; AID 449739, 2010;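 active = single-dose well whose peak fluorescence ratio is a statistical outlier from its plate by either plate-standardised score or position-corrected B-score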
PostGolgi ctrl – growth inhibition of yeast control strain, primary screen, counter-screen for post-Golgi transport modulator project. inhibition, % at 10 µM. efflux-deficient yeast background strain, growth absorbance A615, 16 h. 5% of 98,000 active
Smad3 FoxH1 inh – Smad3/FoxH1 peptide binding inhibitors, primary screen, biochemical, TR-FRET. TR-FRET Smad3/Dy647-FoxH1 peptide binding, europium anti-His. inhibition, % at 25 µM. 0.29% of 88,000 active;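 active = compounds that reduce the energy-transfer binding signal between the protein and its labelled peptide by more than half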
PostGolgi yeast – phenotypic screen on post-Golgi transport, primary screen; post-Golgi transport phenotypic cell assay; inhibition, % at 10 µM; 0.9% of 98,000 active; AID 739, 2007;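 note: yeast cells grown in 1536-well plates; yeast grown about 18 h at 30C before absorbance read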
Numbers stand for hits; - = inactive; . = no result given. Cut-off read from the data, not from the text of the source, unless noted: active = inhibition above about 30%; inactive = the rest.

SMILES	TNAP act mid DEA	hDAT+cocaine	Cav3 T inh	PostGolgi ctrl	Smad3 FoxH1 inh	PostGolgi yeast
CC1C/C(=C/c2cccn2C)C(=O)/C(=C/c2cccn2C)C1 (configuration not stated)	.	-	-14	41	-	-
COc1ccccc1-c1cc(C(F)(F)F)nc(N2CCCC2)n1	-	.	-	-	-	-
CCOc1ccc2nc(NC(=O)CSc3nnnn3C3CCCCC3)sc2c1	-	-	-	42.5	-	-
Cc1ccc(-c2cc(C(=O)NCc3cnn(C)c3C)c3cc(Br)ccc3n2)cc1	.	-	-	49.9	.	-
CCOc1cccc(NC(=O)C2CC(=O)N(C)C(=Nc3cccc(F)c3)S2)c1 (configuration not stated)	-	-	-4.7	-	.	-
CCCCc1sc(-c2c(C#N)c(N)nc3c2CCCCC3)cc1[N+](=O)[O-]	.	-	-4.81	-	.	-
CC(C)(C)c1cnnn1-c1ccc(-c2csc(N)n2)cc1	-	-	-	46	-	-
COCC(=O)NCc1ccc2c(c1)cc(C)n2C	.	.	.	.	-	.
Cc1ccccc1OCC1CN(CN2CCOCC2)C(=O)O1 (configuration not stated)	-	-	-	-	-	-
CCSc1nc(N)nc(-c2cccs2)c1C#N	.	-	.	40	.	-
O=C(NCC1(c2ccccc2)CCCC1)C(=O)NCC1(c2ccccc2)CCCC1	.	-	-	.	-	.
COC(=O)c1[nH]c2cccc(OC)c2c1NC(=O)CCN1CC(C)CC(C)C1 (configuration not stated)	-	-	-	-	-	-
C/C(=N\NC(=O)C1CCCN(S(=O)(=O)c2ccccc2)C1)c1ccccn1 (configuration not stated)	.	-	-	-	.	-
CN(C)C(=O)N1CCC(C(=O)NCc2ccc(F)cc2)CC1	-	-	-	-	-	-
Cc1ccc(S(=O)(=O)NCCN(CCNS(=O)(=O)c2ccc(C)cc2)S(C)(=O)=O)cc1	-	-	-	-	-	-
COc1ccccc1N=C1SC(C(=O)Nc2ccc(F)cc2)CC(=O)N1C (configuration not stated)	.	-	-	.	-	.
COc1ccc(C)cc1NC(=O)CNC(=O)Cn1ccc2ccccc2c1=O	-	-9	-	-	.	-
O=C(CCCc1cccs1)Nc1nc2c(s1)CCCC2	-	-	-7.6	-	-	-
Nn1c(SCc2cccc3ccccc23)nnc1-c1ccco1	-	-	-	-	-	-
Cc1ccc(-c2nnn(CC(=O)N(CC(=O)NCC3CCCO3)c3ccccc3)n2)o1 (configuration not stated)	-	-	-	-	-	-
O=C(NC(NC(=S)Nc1ccc(Cl)cc1Cl)C(Cl)(Cl)Cl)c1cccc([N+](=O)[O-])c1 (configuration not stated)	.	-	-4.9	-	.	-
CCOC(=O)c1cc(C(C)(C)C)oc1CNC(=O)c1c(C)oc2c1CCCC2	.	-	-4.6	.	-	.
c1nc(NCC2(N3CCOCC3)CCCCC2)c2ccsc2n1	-	-	-	-	-	-
COc1ccc(/C(C)=N/NC(=O)c2nc(C)cc(C)n2)cc1	.	-	-	-	-	-
COc1ccc(-c2nc(CSCC(=O)NC3CCCc4ccccc43)c(C)o2)cc1 (configuration not stated)	.	-	-8.2	-	-	-
SMILES	TNAP act mid DEA	hDAT+cocaine	Cav3 T inh	PostGolgi ctrl	Smad3 FoxH1 inh	PostGolgi yeast
COc1ccc(Oc2cn[nH]c2-c2ccc(O)cc2O)cc1	-	-	-5.95	-	-	-
O=C(CCCSc1nnc(SCCCC(=O)c2ccc(F)cc2)s1)c1ccc(F)cc1	.	-	-	-	.	-
O=C(Nc1ccc(S(=O)(=O)N2CCCCCC2)cc1)c1ccco1	-	-	-	-	-	-
O=C(CCc1c[nH]c2ccccc12)NCC1CCCO1 (configuration not stated)	-	-	-	-	-	-
CCOc1ccccc1N1CCN(C(=O)Nc2ccc(Cl)c(Cl)c2)CC1	.	.	.	-	.	-
CC(C)(C)c1ccc(-c2nnc3sc(-c4ccccn4)nn23)cc1	-	-	-	35	-	-
O=C(NCC1CCCO1)C(c1ccc(F)cc1)N(Cc1ccc(F)cc1)C(=O)Cn1nnc(-c2cccs2)n1 (configuration not stated)	.	-	-	.	-	.
COc1ccc2cc3cc(C(=O)NCCN4CCN(Cc5ccccc5)CC4)oc3nc2c1	-	-	-	-	-	-
CCN(CC)c1nc2ccccc2nc1-n1nc(C)cc1C	.	-	-	42.8	-	-
CC(NC(=O)CSc1nnc(-c2cccc(S(=O)(=O)N3CCCCC3)c2)o1)C12CC3CC(CC(C3)C1)C2 (configuration not stated)	.	-	-7	-	-	-
O=[N+]([O-])c1cccc(-c2nc(-c3ccccc3)c(-c3cccs3)[nH]2)c1	.	-	-	-	.	-
C=CCc1ccc(OCCCCN2CC(C)OC(C)C2)c(OC)c1 (configuration not stated)	.	-	-	43	-	97
CCc1ccccc1NC(=O)C(C)n1nc([N+](=O)[O-])c(Br)c1C (configuration not stated)	.	-	-	-	.	-
Cc1cc(NS(=O)(=O)c2ccc(NC(=O)c3ccco3)cc2)nc(C)n1	.	-	-	-	-	-
O=c1oc2cc(Oc3c([N+](=O)[O-])cc(C(F)(F)F)cc3[N+](=O)[O-])ccc2c2c1CCCC2	.	-	-	85	.	106
CC(NC(=O)CN1C(=O)NC(Cc2ccccc2)(Cc2ccccc2)C1=O)C12CC3CC(CC(C3)C1)C2 (configuration not stated)	.	-	-5.2	-	-	-
Cc1ccc(-c2cc(-c3cccs3)[nH]n2)c(O)c1	.	-	-	-	-	-
Cc1ccccc1NS(=O)(=O)c1cc(C(=O)N2CCCC2)ccc1C	-	-	-	-	-	-
C=CCNCCCCOc1c(Cl)cc(C)cc1Br	.	-	-	-	.	-
CO/N=C/c1ccc(N2CCN(C(=O)c3ccc(Cl)cc3Cl)CC2)c([N+](=O)[O-])c1	.	-	-	-	.	-
CCOC(=O)c1c(NC(=O)CSc2nnc(C)s2)sc2c1CCC(C)C2 (configuration not stated)	.	-	-	.	-	.
O=C(NCc1cc(C(F)(F)F)cc(C(F)(F)F)c1)C12CN(Cc3ccccc3)CC1C(c1cccc([N+](=O)[O-])c1)=NO2 (configuration not stated)	.	-	-	-	.	-
O=c1c(Cl)c(NCCCO)cnn1-c1nc2ccccc2[nH]1	.	-	3.1	-	-	-
COc1ccccc1/C=N/NC(=Nc1ccc(C)cc1)c1nc2ccccc2s1	.	-	-	-	-	-
O=C(N/N=C/c1ccc(F)cc1)c1sccc1OCc1ccc(F)cc1	.	-	-	34.0	.	-
CCOc1cc(CNC(C)(C)CO)cc(Br)c1OCc1ccc(Cl)cc1Cl	.	2.5	-	91	.	-
COCCNC(=O)CSc1nc2cc3c(cc2c(=O)n1Cc1ccco1)OCO3	.	-	-	-	-	-
CSc1ccc(CNc2ccc(C)c(C)c2)cc1	.	-	-	38	.	-
